Measured values from PubChem BioAssay AID1159580 (chemical genetic matrix, 2015).
Out of some 5,500 compounds screened, about 2,000 (36%) were called active. Not shown: some 18% with an inconclusive outcome. The list shows a part of the results. A number with no mark means an inactive call. Rule as the data show it: active = normalized growth mostly below about 0.91 (no sharp cut-off); inconclusive = no clear call, values can overlap the other calls; inactive = mostly above about 0.92.

Test: chemical genetic growth profiling, strain panel (AID 1159580);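 also: tested at 20 µM; growth read once vehicle control cultures reached saturation at 30 °C; 1 = growth at the plate median or of vehicle wells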
Details: S. cerevisiae deletion strains, growth OD

COc1c2c(c(CC=C(C)C)c3oc(=O)c(-c4ccc(O)cc4)c(O)c13)OC(C)(C)C=C2
normalized growth (locus YAL013W, strain DEP1, stronger effect = lower value): 0.307 (active)
normalized growth (locus YAL021C, strain ccr4, stronger effect = lower value): 0.989
normalized growth (locus YAL026C, strain drs2, stronger effect = lower value): 0.87 (active)
normalized growth (locus YAL030W, strain snc1, stronger effect = lower value): 0.916 (active)
normalized growth (locus YBL061C, strain skt5, stronger effect = lower value): 0.846 (active)
normalized growth (locus YBR009C, strain hhf1, stronger effect = lower value): 0.656 (active)
normalized growth (locus YBR021W, strain FUR4, stronger effect = lower value): 0.849
normalized growth (locus YBR023C, strain chs3, stronger effect = lower value): 0.854 (active)
normalized growth (locus YBR171W, strain sec66, stronger effect = lower value): 0.989
normalized growth (locus YBR229C, strain ROT2, stronger effect = lower value): 0.997
normalized growth (locus YBR231C, strain swc5, stronger effect = lower value): 0.857 (active)
normalized growth (locus YBR279W, strain paf1, stronger effect = lower value): 0.972
normalized growth (locus YCL011C, strain gbp2, stronger effect = lower value): 0.759 (active)
normalized growth (locus YCL016C, strain dcc1, stronger effect = lower value): 0.938
normalized growth (locus YCL029C, strain bik1, stronger effect = lower value): 0.677 (active)
normalized growth (locus YCL061C, strain MRC1, stronger effect = lower value): 0.816 (active)
normalized growth (locus YCL069W, strain vba3, stronger effect = lower value): 0.812 (active)
normalized growth (locus YCR088W, strain abp1, stronger effect = lower value): 0.944
normalized growth (locus YDL005C, strain med2, stronger effect = lower value): 0.925
normalized growth (locus YDL035C, strain GPR1, stronger effect = lower value): 0.861
normalized growth (locus YDL040C, strain nat1, stronger effect = lower value): 0.992
normalized growth (locus YDL074C, strain BRE1, stronger effect = lower value): 0.325 (active)
normalized growth (locus YDL101C, strain DUN1, stronger effect = lower value): 0.862 (active)
normalized growth (locus YDL185W, strain tfp1, stronger effect = lower value): 1.02
normalized growth (locus YDL192W, strain arf1, stronger effect = lower value): 0.414 (active)
normalized growth (locus YDR001C, strain nth1, stronger effect = lower value): 0.989
normalized growth (locus YDR069C, strain doa4, stronger effect = lower value): 1.01
normalized growth (locus YDR101C, strain arx1, stronger effect = lower value): 0.775 (active)
normalized growth (locus YDR137W, strain rgp1, stronger effect = lower value): 0.819 (active)
normalized growth (locus YDR150W, strain NUM1, stronger effect = lower value): 1.01
normalized growth (locus YDR159W, strain sac3, stronger effect = lower value): 0.383 (active)
normalized growth (locus YDR162C, strain NBP2, stronger effect = lower value): 0.642 (active)
normalized growth (locus YDR195W, strain ref2): 0.459 (active)
normalized growth (locus YDR297W, strain sur2, stronger effect = lower value): 0.847 (active)
normalized growth (locus YDR318W, strain mcm21, stronger effect = lower value): 0.681 (active)
normalized growth (locus YDR334W, strain swr1, stronger effect = lower value): 0.99
normalized growth (locus YDR335W, strain msn5, stronger effect = lower value): 0.851 (active)
normalized growth (locus YDR388W, stronger effect = lower value): 0.912 (active)
normalized growth (locus YDR392W, strain spt3, stronger effect = lower value): 0.103 (active)
normalized growth (locus YDR502C, strain sam2, stronger effect = lower value): 0.768 (active)
normalized growth (locus YEL003W, strain gim4, stronger effect = lower value): 0.766 (active)
normalized growth (locus YEL037C, strain rad23, stronger effect = lower value): 0.992
normalized growth (locus YEL061C, strain CIN8 (second series), stronger effect = lower value): 0.765 (active)
normalized growth (locus YER015W, strain faa2, stronger effect = lower value): 0.845 (active)
normalized growth (locus YER016W, strain bim1, stronger effect = lower value): 0.969
normalized growth (locus YER110C, stronger effect = lower value): 0.938
normalized growth (locus YER111C, strain swi4, stronger effect = lower value): 0.518 (active)
normalized growth (locus YER155C, strain BEM2 (second series), stronger effect = lower value): 0.536 (active)
normalized growth (locus YER155C, strain BEM2, stronger effect = lower value): 0.277 (active)
normalized growth (locus YER167W, strain BCK2, stronger effect = lower value): 0.806 (active)
normalized growth (locus YFR010W, strain ubp6, stronger effect = lower value): 0.977
normalized growth (locus YGL078C, strain dbp3, stronger effect = lower value): 0.98
normalized growth (locus YGL086W, strain mad1, stronger effect = lower value): 0.683 (active)
normalized growth (locus YGL167C, strain pmr1, stronger effect = lower value): 0.976
normalized growth (locus YGL173C, strain kem1, stronger effect = lower value): 0.9 (active)
normalized growth (locus YGL227W, strain vid30, stronger effect = lower value): 0.765 (active)
normalized growth (locus YGL240W, strain doc1, stronger effect = lower value): 0.903
normalized growth (locus YGL248W, strain PDE1, stronger effect = lower value): 0.763 (active)
normalized growth (locus YGL253W, strain hxk2, stronger effect = lower value): 0.838 (active)
normalized growth (locus YGR078C, strain PAC10, stronger effect = lower value): 0.633 (active)
normalized growth (locus YGR135W, strain pre9, stronger effect = lower value): 0.907
normalized growth (locus YGR229C, strain SMI1, stronger effect = lower value): 0.409 (active)
normalized growth (locus YGR252W, strain gcn5, stronger effect = lower value): 0.696 (active)
normalized growth (locus YHR013C, strain ard1, stronger effect = lower value): 1.03
normalized growth (locus YHR027C, strain rpn1, stronger effect = lower value): 0.942
normalized growth (locus YHR079C, strain IRE1 (second series), stronger effect = lower value): 0.868 (active)
normalized growth (locus YHR094C, strain hxt1, stronger effect = lower value): 0.832 (active)
normalized growth (locus YHR129C, strain ARP1, stronger effect = lower value): 0.61 (active)
normalized growth (locus YHR142W, strain chs7, stronger effect = lower value): 0.512 (active)
normalized growth (locus YHR200W, strain rpn10, stronger effect = lower value): 0.889 (active)
normalized growth (locus YIL066C, strain RNR3, stronger effect = lower value): 0.708 (active)
normalized growth (locus YIL073C, strain SPO22, stronger effect = lower value): 0.963
normalized growth (locus YIL125W, strain kgd1, stronger effect = lower value): 0.911 (active)
normalized growth (locus YIR030C, strain dcg1, stronger effect = lower value): 0.773 (active)
normalized growth (locus YJL092W, strain hpr5, stronger effect = lower value): 0.932
normalized growth (locus YJL095W, strain BCK1 (second series), stronger effect = lower value): 0.799 (active)
normalized growth (locus YJL095W, strain BCK1, stronger effect = lower value): 0.352 (active)
normalized growth (locus YJL115W, strain asf1, stronger effect = lower value): 1.02
normalized growth (locus YJL129C, strain trk1, stronger effect = lower value): 0.648 (active)
normalized growth (locus YJL134W, strain LCB3, stronger effect = lower value): 0.977
normalized growth (locus YJL154C, strain vps35, stronger effect = lower value): 0.982
normalized growth (locus YJL164C, strain tpk1, stronger effect = lower value): 0.747 (active)
normalized growth (locus YJL166W, strain qcr8, stronger effect = lower value): 0.679 (active)
normalized growth (locus YJL168C, strain set2, stronger effect = lower value): 0.985
normalized growth (locus YJL187C, strain SWE1 (second series), stronger effect = lower value): 0.837 (active)
normalized growth (locus YJL187C, strain SWE1, stronger effect = lower value): 0.877 (active)
normalized growth (locus YKL009W, strain mrt4, stronger effect = lower value): 0.925
normalized growth (locus YKL068W, stronger effect = lower value): 0.982
normalized growth (locus YKL085W, strain MDH1 (second series), stronger effect = lower value): 0.909 (active)
normalized growth (locus YKL085W, strain MDH1, stronger effect = lower value): 0.909 (active)
normalized growth (locus YKL160W, strain elf1, stronger effect = lower value): 0.95
normalized growth (locus YKL190W, strain CNB1, stronger effect = lower value): 0.851 (active)
normalized growth (locus YKR001C, strain vps1, stronger effect = lower value): 0.381 (active)
normalized growth (locus YKR026C, strain gcn3, stronger effect = lower value): 0.971
normalized growth (locus YKR091W, strain srl3, stronger effect = lower value): 0.991
normalized growth (locus YLL001W, strain dnm1, stronger effect = lower value): 0.848 (active)
normalized growth (locus YLL026W, stronger effect = lower value): 0.848 (active)
normalized growth (locus YLL041C, strain sdh2, stronger effect = lower value): 0.984
normalized growth (locus YLR027C, strain aat2, stronger effect = lower value): 0.72 (active)
normalized growth (locus YLR039C, strain RIC1, stronger effect = lower value): 0.444 (active)
normalized growth (locus YLR058C, strain SHM2, stronger effect = lower value): 0.782 (active)
normalized growth (locus YLR102C, strain apc9, stronger effect = lower value): 0.847 (active)
normalized growth (locus YLR221C, strain rsa3, stronger effect = lower value): 0.674 (active)
normalized growth (locus YLR258W, strain gsy2, stronger effect = lower value): 0.824 (active)
normalized growth (locus YLR262C, strain YPT6 (second series), stronger effect = lower value): 0.584 (active)
normalized growth (locus YLR268W, strain sec22, stronger effect = lower value): 0.693 (active)
normalized growth (locus YLR320W, strain mms22, stronger effect = lower value): 0.65 (active)
normalized growth (locus YLR342W, strain FKS1 (second series), stronger effect = lower value): 0.812
normalized growth (locus YLR342W, strain FKS1, stronger effect = lower value): 0.907 (active)
normalized growth (locus YLR357W, strain rsc2, stronger effect = lower value): 1.01
normalized growth (locus YLR370C, strain arc18, stronger effect = lower value): 0.965
normalized growth (locus YLR371W, strain rom2, stronger effect = lower value): 0.519 (active)
normalized growth (locus YLR384C, strain iki3, stronger effect = lower value): 1
normalized growth (locus YLR418C, strain cdc73, stronger effect = lower value): 0.214 (active)
normalized growth (locus YML016C, strain PPZ1, stronger effect = lower value): 0.904 (active)
normalized growth (locus YML032C, strain rad52, stronger effect = lower value): 0.63 (active)
normalized growth (locus YML120C, strain ndi1, stronger effect = lower value): 0.467 (active)
normalized growth (locus YML124C, strain tub3, stronger effect = lower value): 0.858 (active)
normalized growth (locus YMR058W, strain fet3, stronger effect = lower value): 0.834 (active)
normalized growth (locus YMR078C, strain ctf18, stronger effect = lower value): 0.537 (active)
normalized growth (locus YMR125W, strain sto1, stronger effect = lower value): 0.866 (active)
normalized growth (locus YMR129W, stronger effect = lower value): 0.915 (active)
normalized growth (locus YMR205C, strain PFK2, stronger effect = lower value): 0.664 (active)
normalized growth (locus YMR223W, strain ubp8, stronger effect = lower value): 0.792 (active)
normalized growth (locus YMR231W, strain pep5, stronger effect = lower value): 0.999
normalized growth (locus YMR263W, strain SAP30, stronger effect = lower value): 0.866 (active)
normalized growth (locus YMR307W, strain GAS1, stronger effect = lower value): 0.48 (active)
normalized growth (locus YNL067W, strain RPL9B, stronger effect = lower value): 0.938
normalized growth (locus YNL071W, strain lat1, stronger effect = lower value): 0.484 (active)
normalized growth (locus YNL128W, strain TEP1, stronger effect = lower value): 0.906
normalized growth (locus YNL209W, strain ssb2, stronger effect = lower value): 0.935
normalized growth (locus YNL233W, strain BNI4, stronger effect = lower value): 0.635 (active)
normalized growth (locus YNL248C, strain rpa49, stronger effect = lower value): 0.973
normalized growth (locus YNL250W, strain rad50, stronger effect = lower value): 1.05
normalized growth (locus YNL271C, strain bni1, stronger effect = lower value): 0.976
normalized growth (locus YNL298W, strain CLA4, stronger effect = lower value): 0.95
normalized growth (locus YNL307C, strain MCK1, stronger effect = lower value): 0.24 (active)
normalized growth (locus YNL322C, strain KRE1 (second series), stronger effect = lower value): 1.03
normalized growth (locus YNL322C, strain KRE1, stronger effect = lower value): 0.88 (active)
normalized growth (locus YNR049C, strain mso1, stronger effect = lower value): 0.987
normalized growth (locus YNR052C, strain pop2, stronger effect = lower value): 0.546 (active)
normalized growth (locus YOL012C, strain htz1): 0.365
normalized growth (locus YOL147C, strain pex11, stronger effect = lower value): 0.481 (active)
normalized growth (locus YOR001W, strain rrp6, stronger effect = lower value): 0.797 (active)
normalized growth (locus YOR061W, strain CKA2, stronger effect = lower value): 0.939
normalized growth (locus YOR069W, strain VPS5, stronger effect = lower value): 0.896 (active)
normalized growth (locus YOR070C, strain gyp1, stronger effect = lower value): 0.793 (active)
normalized growth (locus YOR080W, strain dia2, stronger effect = lower value): 0.946
normalized growth (locus YOR083W, strain WHI5, stronger effect = lower value): 0.876 (active)
normalized growth (locus YOR106W, strain vam3, stronger effect = lower value): 0.883
normalized growth (locus YOR136W, strain idh2, stronger effect = lower value): 0.867 (active)
normalized growth (locus YOR144C, strain elg1, stronger effect = lower value): 0.592 (active)
normalized growth (locus YOR184W, strain ser1, stronger effect = lower value): 0.217 (active)
normalized growth (locus YOR265W, strain rbl2, stronger effect = lower value): 0.919 (active)
normalized growth (locus YOR270C, strain vph1, stronger effect = lower value): 0.549 (active)
normalized growth (locus YOR290C, strain snf2, stronger effect = lower value): 0.631 (active)
normalized growth (locus YOR316C, strain cot1, stronger effect = lower value): 0.924
normalized growth (locus YPL051W, strain arl3, stronger effect = lower value): 0.787 (active)
normalized growth (locus YPL078C, strain atp4, stronger effect = lower value): 0.802 (active)
normalized growth (locus YPL106C, strain sse1, stronger effect = lower value): 0.913
normalized growth (locus YPL240C, strain hsp82, stronger effect = lower value): 0.853 (active)
normalized growth (locus YPR119W, strain clb2, stronger effect = lower value): 0.735 (active)
normalized growth (locus YPR141C, strain kar3, stronger effect = lower value): 0.977
normalized growth (locus YPR163C, strain tif3, stronger effect = lower value): 0.463 (active)
normalized growth (locus YPR167C, strain met16, stronger effect = lower value): 0.751 (active)
normalized growth (strain wtn01, stronger effect = lower value): 0.747 (active)
